The text below walks through data of the supplement of paper PMC12024424.

Counter-ions that a name gives are not always drawn.

For the assay, the system named is Staphylococcus aureus Sa2 (MRSA, cystic fibrosis isolate). Briefly: growth reduction vs untreated control (viable cell count); higher = stronger antibacterial activity; extreme values may be limits of the assay. The conditions noted are these: 0.1 mM; 24 h. Here is the method:
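Single-dose screen of the MedChem Express Drug Repurposing Library (0.1 mM, 1% DMSO) against planktonic MRSA S. aureus Sa2 (CF isolate) in TSB in 96-well plates, 37 °C aerobic, 24 h. Assays were run in triplicate and repeated twice.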
Molecule `C=CCc1ccc(O)c(-c2cc(CC=C)ccc2O)c1` [Magnolol] registered a growth reduction of 100%.

`CO[C@H](C(=O)[C@@H](O)[C@@H](C)O)[C@@H]1Cc2cc3cc(O[C@H]4C[C@@H](O[C@H]5C[C@@H](O)[C@H](O)[C@@H](C)O5)[C@H](O)[C@@H](C)O4)c(C)c(O)c3c(O)c2C(=O)[C@H]1O[C@H]1C[C@@H](O[C@H]2C[C@@H](O[C@H]3C[C@](C)(O)[C@H](O)[C@@H](C)O3)[C@@H](O)[C@@H](C)O2)[C@H](O)[C@@H](C)O1` [Plicamycin] came in with a growth reduction of 100%.

`N[C@@H]1CC[C@@H](c2ccc(Cl)c(Cl)c2)c2ccccc21` [Dasotraline (hydrochloride)] gave a growth reduction of 100%.

As for `CC(OC(=O)c1ccc(Cc2c(O)c3ccccc3oc2=O)cc1)(C(F)(F)F)C(F)(F)F` [Tecarfarin], the growth reduction is 100%.

Molecule `CC(C)/N=c1\cc2n(-c3ccc(Cl)cc3)c3ccccc3nc-2cc1Nc1ccc(Cl)cc1` [Clofazimine] gave a growth reduction of 100%.

`Cc1ccc(NC(=O)C2(c3ccc4c(c3)OC(F)(F)O4)CC2)nc1-c1cccc(C(=O)O)c1` [Lumacaftor] gave a growth reduction of 96%.

On to `O=C(NCc1ccc(Oc2ccccc2)cc1)c1nc(-c2cc(Br)c(O)c(Br)c2)no1`, for which the growth reduction was found to be 100%.

For the molecule `C=C[C@@H]1C[C@]1(NC(=O)[C@@H]1C[C@@H]2CN1C(=O)[C@H](C(C)(C)C)NC(=O)O[C@@H]1C[C@H]1CCCCCc1nc3ccc(OC)cc3nc1O2)C(=O)NS(=O)(=O)C1CC1` [Grazoprevir], the growth reduction was 100%.

Take `CCN(CC)CC#CCOC(=O)C(O)(c1ccccc1)C1CCCCC1` (stereo not given) [Oxybutynin (chloride)]: the growth reduction came to 91%.

`O=C(OCC(O)CO)c1ccccc1Nc1ccnc2cc(Cl)ccc12` (stereo not given) [Glafenine] showed a growth reduction of 100%.

Take `COc1ccc(CN2CCN(C(c3ccc(F)cc3)c3ccc(F)cc3)CC2)c(OC)c1OC` [Lomerizine dihydrochloride]: the growth reduction came to 98%.

In the case of `CN1CCCC(CC2c3ccccc3Sc3ccccc32)C1` (stereo not given) [Metixene hydrochloride hydrate], the growth reduction was 100%.

As to `O=C(O)c1ccccc1Nc1cccc(C(F)(F)F)c1` [Flufenamic acid], the growth reduction was 98%.

In the case of `CCCCCCNC(=O)n1cc(F)c(=O)[nH]c1=O` [Carmofur], the growth reduction stood at 100%.

In turn, `C=Cc1cc(O)cc2nc(-c3ccc(O)c(F)c3)oc12` [Prinaberel] had a growth reduction of 100%.

With `O=C(NC1CCN(CCCCC2(C(=O)NCC(F)(F)F)c3ccccc3-c3ccccc32)CC1)c1ccccc1-c1ccc(C(F)(F)F)cc1` [Lomitapide], the growth reduction was found to be 100%.

`CNC(=O)c1cc(Oc2ccc(NC(=O)Nc3ccc(Cl)c(C(F)(F)F)c3)cc2)ccn1` [Sorafenib] displayed a growth reduction of 100%.

For `CC/C(=C(\c1ccccc1)c1ccc(OCCN(C)C)cc1)c1ccccc1` [Tamoxifen], the growth reduction amounted to 100%.

Take `O=C(O)CNC(=O)c1c(=O)cc(CCc2ccccc2)n2[nH]cnc12` [Enarodustat]: the growth reduction stood at 92%.

As to `O=C(O)c1ccc2c(c1)CCCC(c1ccc(Cl)cc1Cl)=C2c1ccc(O[C@H]2CCN(CCCF)C2)cc1`, the growth reduction was determined as 100%.

Consider `CCc1cc(-c2noc(-c3cc(OC)nc(C4CCCC4)c3)n2)cc(C)c1OC[C@@H](O)CO` [Cenerimod], for which the growth reduction was 100%.

Take `COC(=O)N[C@H](C(=O)N1CCC[C@H]1c1nc(-c2ccc3c(c2)O[C@@H](c2ccccc2)n2c-3cc3cc(-c4c[nH]c([C@@H]5CCCN5C(=O)[C@@H](NC(=O)OC)C(C)C)n4)ccc32)c[nH]1)C(C)C` [Elbasvir]: the growth reduction worked out at 100%.

Take `COc1cccc2c1c(O)c(C(=O)N(C)c1ccc(C(F)(F)F)cc1)c(=O)n2C` [Tasquinimod]: the growth reduction came out at 98%.

Molecule `Cc1cc(C2CCCCC2)n(O)c(=O)c1` [Ciclopirox (olamine)] had a growth reduction of 100%.

`Cc1ncc(NC(=O)c2ccc(CN3CCN(C)CC3)c(C(F)(F)F)c2)cc1Nc1nccc(-c2cccnc2)n1` [Flumatinib] showed a growth reduction of 100%.

For `Clc1ccc(CSC(Cn2ccnc2)c2ccc(Cl)cc2Cl)cc1` (stereo not given) [Sulconazole (mononitrate)], the growth reduction came to 100%.

As to `N#Cc1ccc(Oc2ccc3c(c2)COB3O)cc1` [Crisaborole], the growth reduction was 100%.

Molecule `COc1cccc(Nc2ncnn3ccc(CN4CC[C@@H](N)[C@H](O)C4)c23)c1` displayed a growth reduction of 94%.

`COCCN1CCC(N(Cc2ccc(-c3ccc(C(F)(F)F)cc3)cc2)C(=O)Cn2c(SCc3cccc(F)c3F)cc(=O)c3ccccc32)CC1` [Rilapladib] had a growth reduction of 100%.

`O=C(O)c1ccc(-n2nc(-c3ccccc3O)nc2-c2ccccc2O)cc1` [Deferasirox]: the growth reduction came out at 99%.

On to `CC1(C)CC[C@]2(NC(=O)C(C)(F)F)CC[C@]3(C)[C@H](C(=O)C=C4[C@@]5(C)C=C(C#N)C(=O)C(C)(C)[C@@H]5CC[C@]43C)[C@@H]2C1` [Omaveloxolone], for which the growth reduction stood at 100%.

Regarding `Cc1cc(C)cc([C@@H]2CCCN2Cc2ccc(Oc3ccc(C(N)=O)cc3F)cc2)c1` [Aticaprant], the growth reduction was found to be 100%.

On to `CCCCc1oc2ccc(NS(C)(=O)=O)cc2c1C(=O)c1ccc(OCCCN(CCCC)CCCC)cc1` [Dronedarone (Hydrochloride)], for which the growth reduction is 100%.

`CN1CCCN=C1/C=C/c1cccs1` [Pyrantel (pamoate)] had a growth reduction of 96%.

Molecule `O=C(Nc1ccc(F)cc1)c1cnc(SCc2cc(OC(F)(F)F)ccc2B(O)O)nc1` returned a growth reduction of 100%.

On to `Clc1ccc(CO/N=C(\Cn2ccnc2)c2ccc(Cl)cc2Cl)c(Cl)c1` [Oxiconazole nitrate], for which the growth reduction was found to be 100%.

The molecule `Cc1ccc(Cl)c(Nc2ccccc2C(=O)O)c1Cl` [Meclofenamate (sodium)] returned a growth reduction of 99%.

`O=C(NC[C@H]1CN(c2ccc(N3CCOCC3=O)cc2)C(=O)O1)c1ccc(Cl)s1` [Rivaroxaban] came in with a growth reduction of 100%.

`Cc1ccc(Sc2ccccc2N2CCNCC2)c(C)c1` [Vortioxetine] registered a growth reduction of 100%.

In the case of `COC(=O)/C=C/C(=O)OCCN1C(=O)CCC1=O` [Diroximel fumarate], the growth reduction came to 100%.
